“And” between values parts separate entries of the source, which are not always exact repeats. Identical values can stand only once. The campaign covered roughly 5,500 compounds. About 2,000 (36%) were called active. Roughly 18% stayed inconclusive and do not appear here. No stated cut-off is given here; in the data, active means normalized growth mostly below about 0.91 (no sharp cut-off); inconclusive means no clear call, values can overlap the other calls; inactive means mostly above about 0.92. The list shows a part of the results.
Assay: chemical genetic growth profiling, strain panel (AID 1159580);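 further: tested at 20 µM; growth read once vehicle control cultures reached saturation at 30 °C; 1 = growth at the plate median or of vehicle wells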
Details: growth OD

Measured: normalized growth

Cc1nc2ccccn2c(=O)c1CCN1CCC(C(=O)c2ccc(F)cc2)CC1
inactive: S. cerevisiae deletion strains, locus YJR075W, strain HOC1, stronger effect = lower value 0.974 and 1.01 | S. cerevisiae deletion strains, locus YKL009W, strain mrt4, stronger effect = lower value 1.01 | S. cerevisiae deletion strains, locus YKL068W, stronger effect = lower value 1 | S. cerevisiae deletion strains, locus YKL085W, strain MDH1 (second series), stronger effect = lower value 1.03 | S. cerevisiae deletion strains, locus YKL085W, strain MDH1, stronger effect = lower value 1.03 | S. cerevisiae deletion strains, locus YKL160W, strain elf1, stronger effect = lower value 0.991 | S. cerevisiae deletion strains, locus YKL190W, strain CNB1, stronger effect = lower value 1.02 | S. cerevisiae deletion strains, locus YKR001C, strain vps1, stronger effect = lower value 0.995 | S. cerevisiae deletion strains, locus YKR026C, strain gcn3, stronger effect = lower value 0.98 | S. cerevisiae deletion strains, locus YKR091W, strain srl3, stronger effect = lower value 0.994 | S. cerevisiae deletion strains, locus YLL001W, strain dnm1, stronger effect = lower value 0.997 | S. cerevisiae deletion strains, locus YLL026W, stronger effect = lower value 0.989 | S. cerevisiae deletion strains, locus YLL041C, strain sdh2, stronger effect = lower value 0.991 | S. cerevisiae deletion strains, locus YLR027C, strain aat2, stronger effect = lower value 1 | S. cerevisiae deletion strains, locus YLR039C, strain RIC1, stronger effect = lower value 1.03 | S. cerevisiae deletion strains, locus YLR058C, strain SHM2, stronger effect = lower value 1.02 | S. cerevisiae deletion strains, locus YLR102C, strain apc9, stronger effect = lower value 0.993 | S. cerevisiae deletion strains, locus YLR113W, strain HOG1, stronger effect = lower value 1.01 | S. cerevisiae deletion strains, locus YLR221C, strain rsa3, stronger effect = lower value 1 | S. cerevisiae deletion strains, locus YLR258W, strain gsy2, stronger effect = lower value 0.986 | S. cerevisiae deletion strains, locus YLR262C, strain YPT6 (second series), stronger effect = lower value 0.954 | S. cerevisiae deletion strains, locus YLR262C, strain YPT6, stronger effect = lower value 1.05 | S. cerevisiae deletion strains, locus YLR268W, strain sec22, stronger effect = lower value 0.995 | S. cerevisiae deletion strains, locus YLR320W, strain mms22, stronger effect = lower value 1 | S. cerevisiae deletion strains, locus YLR330W, strain CHS5, stronger effect = lower value 1.02 | S. cerevisiae deletion strains, locus YLR342W, strain FKS1 (second series), stronger effect = lower value 0.988 | S. cerevisiae deletion strains, locus YLR342W, strain FKS1, stronger effect = lower value 0.988 | S. cerevisiae deletion strains, locus YLR357W, strain rsc2, stronger effect = lower value 0.924 | S. cerevisiae deletion strains, locus YLR370C, strain arc18, stronger effect = lower value 0.991 | S. cerevisiae deletion strains, locus YLR371W, strain rom2, stronger effect = lower value 0.989 | S. cerevisiae deletion strains, locus YLR384C, strain iki3, stronger effect = lower value 0.985 | S. cerevisiae deletion strains, locus YLR418C, strain cdc73, stronger effect = lower value 1.01 | S. cerevisiae deletion strains, locus YML016C, strain PPZ1, stronger effect = lower value 1.02 | S. cerevisiae deletion strains, locus YML032C, strain rad52, stronger effect = lower value 0.985 | S. cerevisiae deletion strains, locus YML120C, strain ndi1, stronger effect = lower value 1 | S. cerevisiae deletion strains, locus YML124C, strain tub3, stronger effect = lower value 0.995 | S. cerevisiae deletion strains, locus YMR058W, strain fet3, stronger effect = lower value 1 | S. cerevisiae deletion strains, locus YMR078C, strain ctf18, stronger effect = lower value 0.994 | S. cerevisiae deletion strains, locus YMR125W, strain sto1, stronger effect = lower value 0.962 | S. cerevisiae deletion strains, locus YMR129W, stronger effect = lower value 0.998 | S. cerevisiae deletion strains, locus YMR205C, strain PFK2, stronger effect = lower value 0.985 | S. cerevisiae deletion strains, locus YMR223W, strain ubp8, stronger effect = lower value 0.966 | S. cerevisiae deletion strains, locus YMR231W, strain pep5, stronger effect = lower value 0.977 | S. cerevisiae deletion strains, locus YMR307W, strain GAS1, stronger effect = lower value 1.01 and 1 | S. cerevisiae deletion strains, locus YNL067W, strain RPL9B, stronger effect = lower value 1.04 | S. cerevisiae deletion strains, locus YNL071W, strain lat1, stronger effect = lower value 0.993 | S. cerevisiae deletion strains, locus YNL128W, strain TEP1, stronger effect = lower value 1.02 and 1.01 | S. cerevisiae deletion strains, locus YNL153C, strain GIM3, stronger effect = lower value 1.06 | S. cerevisiae deletion strains, locus YNL175C, strain NOP13, stronger effect = lower value 1.01 | S. cerevisiae deletion strains, locus YNL183C, strain NPR1, stronger effect = lower value 0.979 | S. cerevisiae deletion strains, locus YNL197C, strain WHI3, stronger effect = lower value 1.03 | S. cerevisiae deletion strains, locus YNL209W, strain ssb2, stronger effect = lower value 0.994 | S. cerevisiae deletion strains, locus YNL224C, strain SQS1, stronger effect = lower value 1.01 | S. cerevisiae deletion strains, locus YNL233W, strain BNI4, stronger effect = lower value 1.03 | S. cerevisiae deletion strains, locus YNL248C, strain rpa49, stronger effect = lower value 0.979 | S. cerevisiae deletion strains, locus YNL250W, strain rad50, stronger effect = lower value 0.999 | S. cerevisiae deletion strains, locus YNL271C, strain bni1, stronger effect = lower value 0.977 | S. cerevisiae deletion strains, locus YNL298W, strain CLA4, stronger effect = lower value 0.987 | S. cerevisiae deletion strains, locus YNL307C, strain MCK1, stronger effect = lower value 0.987 | S. cerevisiae deletion strains, locus YNL322C, strain KRE1 (second series), stronger effect = lower value 0.966 | S. cerevisiae deletion strains, locus YNL322C, strain KRE1, stronger effect = lower value 1.02 and 1.01 | S. cerevisiae deletion strains, locus YNR049C, strain mso1, stronger effect = lower value 0.995 | S. cerevisiae deletion strains, locus YNR052C, strain pop2, stronger effect = lower value 0.974 | S. cerevisiae deletion strains, locus YOL006C, strain TOP1, stronger effect = lower value 1.09 | S. cerevisiae deletion strains, locus YOL012C, strain htz1 1.02 | S. cerevisiae deletion strains, locus YOL147C, strain pex11, stronger effect = lower value 0.997 | S. cerevisiae deletion strains, locus YOR001W, strain rrp6, stronger effect = lower value 1.01 | S. cerevisiae deletion strains, locus YOR061W, strain CKA2, stronger effect = lower value 1.02 | S. cerevisiae deletion strains, locus YOR069W, strain VPS5, stronger effect = lower value 1.02 | S. cerevisiae deletion strains, locus YOR070C, strain gyp1, stronger effect = lower value 0.988 | S. cerevisiae deletion strains, locus YOR080W, strain dia2, stronger effect = lower value 0.981 | S. cerevisiae deletion strains, locus YOR083W, strain WHI5 (second series), stronger effect = lower value 1.02 | S. cerevisiae deletion strains, locus YOR083W, strain WHI5, stronger effect = lower value 0.946 | S. cerevisiae deletion strains, locus YOR106W, strain vam3, stronger effect = lower value 0.994 | S. cerevisiae deletion strains, locus YOR136W, strain idh2, stronger effect = lower value 0.996 | S. cerevisiae deletion strains, locus YOR144C, strain elg1, stronger effect = lower value 0.997 | S. cerevisiae deletion strains, locus YOR184W, strain ser1, stronger effect = lower value 0.988 | S. cerevisiae deletion strains, locus YOR231W, strain MKK1, stronger effect = lower value 1.04 | S. cerevisiae deletion strains, locus YOR265W, strain rbl2, stronger effect = lower value 0.989 | S. cerevisiae deletion strains, locus YOR270C, strain vph1, stronger effect = lower value 1.01 | S. cerevisiae deletion strains, locus YOR290C, strain snf2, stronger effect = lower value 0.989 | S. cerevisiae deletion strains, locus YOR316C, strain cot1, stronger effect = lower value 0.999 | S. cerevisiae deletion strains, locus YPL051W, strain arl3, stronger effect = lower value 0.987 | S. cerevisiae deletion strains, locus YPL055C, strain LGE1, stronger effect = lower value 1.09 | S. cerevisiae deletion strains, locus YPL078C, strain atp4, stronger effect = lower value 0.989 | S. cerevisiae deletion strains, locus YPL106C, strain sse1, stronger effect = lower value 0.963 | S. cerevisiae deletion strains, locus YPL240C, strain hsp82, stronger effect = lower value 0.983 | S. cerevisiae deletion strains, locus YPL241C, strain CIN2, stronger effect = lower value 1.02 | S. cerevisiae deletion strains, locus YPL256C, strain CLN2, stronger effect = lower value 1.05 | S. cerevisiae deletion strains, locus YPR119W, strain clb2, stronger effect = lower value 1 | S. cerevisiae deletion strains, locus YPR141C, strain kar3, stronger effect = lower value 1 | S. cerevisiae deletion strains, locus YPR163C, strain tif3, stronger effect = lower value 0.992 | S. cerevisiae deletion strains, locus YPR167C, strain met16, stronger effect = lower value 0.991 | S. cerevisiae deletion strains, strain wtn01, stronger effect = lower value 1.02 | S. cerevisiae strains, strain wild type, stronger effect = lower value 1.01
